Reference: PubChem BioAssay (EPA / NIEHS)
Several values for one entry are separate records, joined by “and”; a condition that tells them apart may be missing. Equal values may be shown once. Activity calls are given as the source filed them. How the source made its calls: active means hit-call score of the fitted dose curve at least 0.9, where 1 is the maximum; inactive means score below 0.9.

Assays:
[1] = read-out: Interleukin-8 (IL8), CXCL8 (gene 3576); test: BSK_BE3C_IL8: BioMAP Diversity Plus: BE3C Assay for Interleukin-8 (IL8) Biomarker Activity (AID 2284280); conditions: primary human bronchial epithelial cells
In short: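 IL-8 signal gain, normalised to DMSO vehicle, was scored after a 24 h chemical exposure of primary human bronchial epithelial cells, with detection by ELISA.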

[2] = read-out: Epidermal growth factor receptor (EGFR), EGFR (gene 1956); test: BSK_BE3C_EGFR: BioMAP Diversity Plus: BE3C Assay for Epidermal growth factor receptor (EGFR) Biomarker Activity (AID 2284281); conditions: primary human bronchial epithelial cells
In short: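 Compound is added to human bronchial epithelial cells, cells incubate 24 h, then EGFR is detected by ELISA. Values reflect positive-direction fitting relative to DMSO.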

KRT18 (gene 3875) = test: BSK_BE3C_Keratin818: BioMAP Diversity Plus: BE3C Assay for Keratin 818 Biomarker Activity (AID 2284282); conditions: primary human bronchial epithelial cells
In short: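 Chemicals are added to human lung bronchial epithelial primary cells (BE3C system) and incubated 24 h. Keratin 8/18 is then measured by ELISA, with parallel SRB total-protein staining gauging overt cytotoxicity.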

[3] = read-out: Plasminogen activator inhibitor-1 (PAI1), SERPINE1 (gene 5054); test: BSK_CASM3C_PAI1: BioMAP Diversity Plus: CASM3C Assay for Plasminogen activator inhibitor-1 (PAI1) Biomarker Activity (AID 2284284); conditions: primary human coronary artery smooth muscle cells;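 further: PAI-1 protein level measured by ELISA 24 h after dosing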
[4] = read-out: Monocyte Chemoattractant Protein-1 (MCP1), CCL2 (gene 6347); test: BSK_hDFCGF_MCP1: BioMAP Diversity Plus: hDFCGF Assay for Monocyte Chemoattractant Protein-1 (MCP1) Biomarker Activity (AID 2284285); conditions: primary human foreskin fibroblasts
In short: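 Human foreskin fibroblasts (hDFCGF system) were exposed to compound and secreted MCP-1 was measured by ELISA after 24 hours. Activity was fitted relative to DMSO. Cytotoxicity was checked by SRB total-protein staining in parallel cultures.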

[5] = read-out: Vascular cell adhesion molecule 1 (VCAM1), VCAM1 (gene 7412); test: BSK_IMphg_VCAM1: BioMAP Diversity Plus: IMphg Assay for Vascular cell adhesion molecule 1 (VCAM1) Biomarker Activity (AID 2284286); conditions: primary human endothelial cells with macrophages
In short: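 Human venular endothelial cells co-cultured with macrophages; VCAM-1 quantified by ELISA 24 h after dosing, fitted in the positive direction against DMSO. Cytotoxicity was checked in parallel cultures by SRB total-protein staining (0.1% SRB after 10% TCA fixation, 560 nm).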

CD40, CD40 (gene 958) = test: BSK_IMphg_CD40: BioMAP Diversity Plus: IMphg Assay for CD40 Biomarker Activity (AID 2284288); conditions: primary human endothelial cells with macrophages
In short: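 Venular endothelial cells co-cultured with macrophages (human primary), CD40 measured by ELISA 24 h after dosing. Positive-direction fit vs DMSO baseline; cytotoxicity tracked by SRB total-protein staining in parallel cultures.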

[6] = read-out: TIMP metallopeptidase inhibitor 2 (TIMP2), TIMP2 (gene 7077); test: BSK_hDFCGF_TIMP2: BioMAP Diversity Plus: hDFCGF Assay for TIMP metallopeptidase inhibitor 2 (TIMP2) Biomarker Activity (AID 2284289); conditions: primary human foreskin fibroblasts
In short: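 Primary human foreskin fibroblasts in the hDFCGF system, dosed for 24 h; TIMP-2 level measured by ELISA, fitted in the positive direction against DMSO; cytotoxicity checked in parallel by sulforhodamine B total protein staining.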

[7] = read-out: Intercellular Adhesion Molecule 1 (ICAM1), ICAM1 (gene 3383); test: BSK_hDFCGF_ICAM1: BioMAP Diversity Plus: hDFCGF Assay for Intercellular Adhesion Molecule 1 (ICAM1) Biomarker Activity (AID 2284287); conditions: primary human foreskin fibroblasts
In short: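 Primary human foreskin fibroblasts (hDFCGF system) dosed with chemical; ICAM-1 quantified by ELISA at 24 h relative to DMSO. Parallel SRB total-protein staining to assess overt cytotoxicity.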

Measured: AC50

C=CC(F)(F)C(F)(F)C(F)(F)C(F)(F)C(F)(F)C(F)(F)C(F)(F)C(F)(F)F
not listed: [7]
inactive: all other assays above

C=C(C)C(=O)OCC(F)(F)C(F)(F)C(F)(F)F
not listed: [7]
inactive: all other assays above

O=C(O)C(F)(OC(F)(F)C(F)(OC(F)(F)C(F)(OC(F)(F)C(F)(F)C(F)(F)F)C(F)(F)F)C(F)(F)F)C(F)(F)F (configuration not stated)
not listed: [6] | [7]
inactive: all other assays above

CCCCCCCCC(F)(F)C(F)(F)C(F)(F)C(F)(F)C(F)(F)C(F)(F)F
not listed: [7]
inactive: all other assays above

O=S(=O)(O)C(F)(F)C(F)(F)C(F)(F)C(F)(F)C(F)(F)C(F)(F)C(F)(F)F
not listed: [6]
inactive: all other assays above

O=C(O)C(F)(F)C(F)(F)C(F)(F)C(F)(F)C(F)(F)C(F)(F)C(F)(F)C(F)(F)C(F)(F)C(F)(F)C(F)(F)C(F)(F)F
active: [5] 15.2 µM and 19.4 µM | CD40, CD40 (gene 958) 13.3 µM and 16.4 µM
not listed: [6] | [7]
inactive: all other assays above

O=C(O)C(F)(F)C(F)(F)C(F)F
not listed: [6] | [7]
inactive: all other assays above

O=C(CC(=O)C(F)(F)C(F)(F)F)C(F)(F)F
not listed: [7]
inactive: all other assays above

C=C(C)C(=O)OCCC(F)(F)C(F)(F)C(F)(F)C(F)(F)C(F)(C(F)(F)F)C(F)(F)F
not listed: [6]
inactive: all other assays above

FC1CC(F)(F)C(F)(F)C1(F)F (configuration not stated)
not listed: [7]
inactive: all other assays above

FC(F)(F)C(F)(F)C(F)(F)C(F)(F)C(F)(F)C(F)(F)C(F)(F)C(F)(F)F
not listed: [7]
inactive: all other assays above

FC(F)(F)C(F)(F)C(F)(F)C(F)(F)CCI
not listed: [6] | [7]
inactive: all other assays above

FC(F)(F)C(F)(F)C(F)(F)CI
inactive: all assays above

CCO[Si](CCC(F)(F)C(F)(F)C(F)(F)C(F)(F)C(F)(F)C(F)(F)F)(OCC)OCC
not listed: [6]
inactive: all other assays above

OCC(F)(F)C(F)(F)C(F)(F)F
not listed: [7]
inactive: all other assays above
